# Values without a mark were called inactive. Active and inactive are the calls of the source.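 The calls were made as follows: active = mean inhibition above 46.5%, the solvent-only control mean plus 3 SD; inactive = the rest.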
# Molecular target: Nuclear receptor coactivator 2 (Homo sapiens) (UniProt Q15596)
# Test: inhibition of GAL4-SRC2 driven luciferase expression – cell-based, luminescence, HEK293, triplicate, confirmation (AID 652008);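 also: 0% = DMSO-treated cells and 100% = Gossypol at 36 µM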
# Conditions: HEK293 GAL4-SRC2 luciferase reporter, at 8.9 µM, stronger effect = higher value
# Sequence of Nuclear receptor coactivator 2 (Homo sapiens) (Q15596 whole entry, looked up, the tested form may be a part): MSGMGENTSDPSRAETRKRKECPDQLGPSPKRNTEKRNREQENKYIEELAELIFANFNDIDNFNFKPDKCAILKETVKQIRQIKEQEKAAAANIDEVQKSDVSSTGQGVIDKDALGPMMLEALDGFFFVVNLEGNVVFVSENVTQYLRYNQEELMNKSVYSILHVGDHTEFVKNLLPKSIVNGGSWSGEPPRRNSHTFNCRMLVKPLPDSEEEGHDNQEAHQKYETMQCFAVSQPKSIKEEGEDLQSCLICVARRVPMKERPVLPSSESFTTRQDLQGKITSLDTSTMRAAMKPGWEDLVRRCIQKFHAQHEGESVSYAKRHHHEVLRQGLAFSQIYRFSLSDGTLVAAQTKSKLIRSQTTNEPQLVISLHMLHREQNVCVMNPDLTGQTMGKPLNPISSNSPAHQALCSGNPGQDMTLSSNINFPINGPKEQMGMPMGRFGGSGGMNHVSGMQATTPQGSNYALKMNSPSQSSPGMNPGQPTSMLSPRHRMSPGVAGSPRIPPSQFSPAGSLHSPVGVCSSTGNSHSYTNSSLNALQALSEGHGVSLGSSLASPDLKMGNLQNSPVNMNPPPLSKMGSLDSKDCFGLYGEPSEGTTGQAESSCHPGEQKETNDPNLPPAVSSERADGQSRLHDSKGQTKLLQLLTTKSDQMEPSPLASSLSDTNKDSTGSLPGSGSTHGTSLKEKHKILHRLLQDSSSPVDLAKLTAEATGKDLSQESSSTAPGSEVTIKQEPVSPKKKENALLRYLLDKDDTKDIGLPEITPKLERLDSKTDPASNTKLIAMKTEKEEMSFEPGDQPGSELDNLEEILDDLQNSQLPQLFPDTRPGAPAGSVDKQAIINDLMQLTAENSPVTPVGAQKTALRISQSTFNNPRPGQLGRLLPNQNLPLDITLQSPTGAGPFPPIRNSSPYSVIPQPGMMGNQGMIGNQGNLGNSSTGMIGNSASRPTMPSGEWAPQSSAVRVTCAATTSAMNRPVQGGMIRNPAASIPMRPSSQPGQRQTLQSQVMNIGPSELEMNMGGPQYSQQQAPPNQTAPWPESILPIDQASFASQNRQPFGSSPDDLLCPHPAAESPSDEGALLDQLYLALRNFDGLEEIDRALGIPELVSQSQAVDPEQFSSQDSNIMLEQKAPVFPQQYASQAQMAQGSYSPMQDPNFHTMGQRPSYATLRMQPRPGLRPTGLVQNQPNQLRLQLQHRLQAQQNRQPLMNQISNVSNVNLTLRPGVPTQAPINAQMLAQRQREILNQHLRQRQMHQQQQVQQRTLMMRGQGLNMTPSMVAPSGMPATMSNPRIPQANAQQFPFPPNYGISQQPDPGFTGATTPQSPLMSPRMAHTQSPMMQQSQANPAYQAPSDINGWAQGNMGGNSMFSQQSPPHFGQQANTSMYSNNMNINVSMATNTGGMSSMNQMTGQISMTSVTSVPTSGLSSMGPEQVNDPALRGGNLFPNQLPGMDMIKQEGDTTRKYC
row,SMILES,inhibition
1,COc1ccc(/C=C2/SC(=S)N(CCCC(=O)N3CCN(C)CC3)C2=O)cc1,2.01%
2,CC1=CC(C)(C)Nc2ccc(OC(=O)C(C)N3C(=O)c4ccccc4C3=O)cc21 (stereo not given),20.7%
3,CCOC(=O)c1c(C)[nH]c(C)c1C(=O)COC(=O)c1ccccc1O,20.3%
4,Cc1ccc(C2CC(c3cccs3)=NN2C(=O)CCl)cc1 (stereo not given),38.9%
5,O=S(=O)(Nc1cc(Sc2cccc3cccnc23)c(O)c2ccccc12)c1ccccc1,98.7% (active)
6,N#Cc1ccc(-c2ccc(OCC(=O)Nc3cccnc3)cc2)cc1,52.6% (active)
7,CC(=O)Nc1ccc(NC(=O)c2ccc(-c3ccnn3C)c3ccoc23)cc1,26.4%
8,CC(=O)C1C(=O)c2c(cccc2[N+](=O)[O-])C1=Nc1cccc(Cl)c1 (stereo not given),-35.9%
9,FC(F)(F)c1cnc(NNC(=S)Nc2ccccc2)c(Cl)c1,14%
10,COC(=O)C1=C(C)N(Cc2ccccc2C(F)(F)F)C(=NCc2ccccc2)NC1c1ccc(Cl)cc1 (stereo not given),1.39%
11,Cc1nc2scc(C)n2c(=O)c1S(=O)(=O)Nc1ccc(OC(F)(F)F)cc1,6.78%
12,CC(C)N(Cc1ccccc1)C(=S)NCc1ccccc1,-6.45%
13,Cc1nc([N+](=O)[O-])c(Sc2nc3ccc([N+](=O)[O-])cc3[nH]2)n1Cc1ccccc1,46.7% (active)
14,COc1cc(OC)cc(C2=Cc3ccc(OC)cc3C(CC(C)=O)N2c2ccc(C#CC3(O)CCCCC3)cc2)c1 (stereo not given),19.6%
15,Cc1ccc(CN2C(=O)/C(=C\c3ccc(C(=O)NCc4cccnc4)cc3)Oc3ccccc32)cc1,50.2% (active)
16,Cc1c(CCC(=O)N2CCC[C@H]2C(=O)O)c(=O)oc2c(C)c3oc4c(c3cc12)CCCC4,37.5%
17,NCCCCCc1nnc(SCc2ccccc2Cl)o1,53.5% (active)
18,COc1ccc(CNCCNC(=O)c2cccs2)c(OC)c1OC,9.01%
19,CC1=CC(C)(C)N(S(=O)(=O)c2ccc(C)cc2)c2ccc(C)cc21,-5.7%
20,Cc1[nH]nc(-c2cccnc2)c1N=NN(C)C,41.1%

row,SMILES,inhibition
1,O=C(NC1CC1)c1ccc(-c2nc3ccccc3s2)s1,16.9%
2,COc1ccc(OC)c(NC(=O)COC(=O)CCCN=C2NS(=O)(=O)c3ccccc32)c1,-10.3%
3,CCCCN1CC(COCc2ccccc2)Oc2cccc(NCc3cc(OC)c(OC)c(OC)c3)c2S1(=O)=O (stereo not given),13.4%
4,O=C(Nc1ncc([N+](=O)[O-])s1)c1ccc2c(c1)OCO2,37.6%
5,O=S(=O)(c1ccc(NC(=S)NCc2ccco2)cc1)N1CCCCC1,4.68%
6,COc1cc2[nH]c3c(=O)n4c(nc3c2cc1OC)SCCC4,13.4%
7,COc1ccc(CN2CCN(Cc3ccc(C(F)(F)F)cc3)CC2)cc1,22.6%
8,Oc1cccc(C(Nc2nccs2)c2ccc3cccnc3c2O)c1 (stereo not given),7.61%
9,N#Cc1c(N)nc2c(c1N)CC(C(F)(F)F)O2 (stereo not given),12%
10,c1ccc(C2=Nn3c(nnc3-c3ccncc3)SC2)cc1,34.6%
11,CC(C)CCSc1nc(N)c(C#N)cc1C#N,17.8%
12,CC(c1ccccc1)N1CCN(C(=O)CCl)CC1 (stereo not given),43.9%
13,Nc1ccc2oc(-c3cccc4ccccc34)nc2c1,48.8% (active)
14,O=C(Cc1coc2cc3c(cc12)CCC3)OCC(=O)N1CCCC1=O,38.7%
15,O=C(CSc1nc2nc(-c3cccs3)cc(C(F)(F)F)c2c(=O)[nH]1)C(F)(F)F,10%
16,O=C1NC(Cc2ccc(O)cc2)c2nc3cc(Cl)ccc3c(=O)n2-c2ncccc21 (stereo not given),-15.2%
17,COc1cccc(C(=O)c2sc(NC(C)C)nc2N)c1,57.2% (active)
18,O=C(Cc1ccc(-c2ccccc2)cc1)NNC(=S)NCc1ccco1,-9.18%
19,CSCC[C@H](NC(=O)c1cc([N+](=O)[O-])ccc1Cl)c1nc2ccccc2[nH]1,19%
20,COc1cc(S(=O)(=O)N(C)Cc2ccc3c(c2)OCCO3)ccc1NC(C)=O,-19.6%
